Data as given in PubChem BioAssay (NCI).
The panel holds about 79,000 compounds, 15% with a hit somewhere; the sample as a whole holds those more often. A number with no mark means an inactive call. Calls of active or inactive are those of the source. Rule as the data show it: active = growth inhibition above about 70%; inactive = the rest.

Assay: NCI Yeast Anticancer Drug Screen. Data for the CLN2oe strain (AID 163);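 also: 0% = growth of vehicle-only control cultures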
Details: S. cerevisiae CLN2oe strain, active compounds read high
Protocol: Growth inhibition of yeast strains with defined genetic alterations is measured as a screen for potential anti-cancer activity. Selected strains with alterations in DNA damage repair or cell cycle control were exposed to compounds and growth inhibition was measured relative to vehicle treated controls. The strain used in this assay is CLN2oe

Row | Structure (SMILES) | growth inhibition (at 1.2 µM) [%] | growth inhibition (at 3.7 µM) [%] | growth inhibition (at 11.0 µM) | growth inhibition (at 33.0 µM) | growth inhibition (at 100.0 µM)
1 | CCCCCCCCCCCCCCCCCCNC(=S)/N=C\C1=C(O)c2ccccc2C1=O | -10 | -7 | -5% | -13% | -4%
2 | S=c1nc(Cl)cc2[nH]c(Cl)cn12 | 1 | -1 | 3% | 3% | 60%
3 | COc1ccc(/C=C(\NC(=O)c2ccccc2)C(=O)NN(C)c2ccnc3cc(Cl)ccc23)cc1OC | -2 | 6 | 38% | 48% | 58%
4 | O=Nn1c2ccccc2c2ccccc21 | 11 | 4 | 11% | 2% | 65%
5 | Cc1ccc(I)cc1N=C=S | -2 | 6 | 10% | 68% | 98% (active)
6 | CCN(CC)CC(O)c1cc(-c2ccc(Cl)cc2)nc2c(-c3ccccc3)cccc12 (stereo not given) | 0 | 2 | 98% (active) | 97% (active) | 94% (active)
7 | CC1=CC2C(C(C)C)CC1C1C(=O)OC(=O)C21 (stereo not given) | -7 | -11 | -10% | -9% | 16%
8 | Nc1ccc2c(c1)sc1ccccc12 | -2 | -5 | -3% | -5% | 95% (active)
